High-throughput results (PubChem)
G9a block = qHTS Assay for Inhibitors of Histone Lysine Methyltransferase G9a; G9a H3K9 monomethylation, AlphaScreen, 2 h; Potency, µM (highest dose often 102 µM), for the others: at the top dose activity, negative = inhibition, actives largely listed as inhibitors; 8.8% of 350,000 active; AID 504332, 2011; note: % is set by controls: 0 for no effect and ±100 for the full control effect; nearly all actives have a fitted effect of over 75% in size
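Using a bead-based AlphaScreen, monomethylated H3K9 product from 2 h room-temperature reactions (G9a 20 nM, peptide 500 nM, SAM 20 uM) was detected with 0.5 ug/mL rabbit anti-H3K9me1 antibody.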
JMJD2A Tudor = qHTS Assay for Inhibitors of JMJD2A-Tudor Domain; Lysine-specific demethylase 4A (Homo sapiens), O75164; AID 504339, 2011; 4.4% of 390,000 active; AlphaScreen JMJD2A-Tudor / H3K4me3 peptide binding; Potency, µM (doses to about 114 µM), for inactives: top-dose activity change, negative = inhibition, most hits filed as inhibitors; note: % is set by controls: 0 for no effect and ±100 for the full control effect; nearly all actives have a fitted effect of over 50% in size
Sfp PPTase inh = qHTS Assay for Inhibitors of Bacillus subtilis Sfp phosphopantetheinyl transferase (PPTase); 4'-phosphopantetheinyl transferase ffp (Bacillus subtilis), Q9F4F7; Biochemical Sfp PPTase activity, qHTS; Potency, µM, inactives show largest response in the series, negative = inhibition, most hits filed as inhibitors; 3.5% of 310,000 active;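 note: the enzyme is Sfp with the accession as filed and its product quenches rhodamine fluorescence; 0% = enzyme reaction without inhibitor and -100% = no enzyme wells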
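Fluorescence-quenching assay: 15 nM Sfp-PPTase preincubated 15 min at room temperature with compound, then 5 uM rhodamine-CoA and 12.5 uM BHQ-2-labelled YbbR peptide added. Fluorescence (ex 525/em 598 nm) read at start and after 30 min; difference gives rate.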
HP1b chromo inh = HTS for Inhibitors of HP1-beta Chromodomain Interactions with Methylated Histone Tails; Potency, µM (doses to about 114 µM), for inactives: top-dose activity change, negative = inhibition, actives largely listed as inhibitors; 0.56% of 390,000 active; Chromobox protein homolog 1 (Homo sapiens), P83916; AID 540317, 2011; AlphaScreen HP1-beta / biotin-H3K9me3 peptide binding; note: nearly all actives have a fitted effect of over 70% in size
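Compound inhibition of the preformed complex between 50 nM HP1-beta and 50 nM biotinylated H3K9me3 peptide was read by AlphaScreen. Buffer was PBS pH 7.4 with 0.01% Tween-20. Incubations ran 30 min at room temperature, with 10 ug/mL donor/acceptor beads.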
BAZ2B block = qHTS Assay for Inhibitors of BAZ2B. AlphaScreen BAZ2B-H3K14Ac peptide displacement. Potency, µM (doses to about 114 µM), for inactives: at the highest dose activity change, negative = inhibition, usual class: inhibitors. 4.4% of 360,000 active; note: % is set by controls: 0 for no effect and ±100 for the full control effect; nearly all actives have a fitted effect of over 60% in size
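AlphaScreen displacement: compounds (up to 110uM) incubated 30 min at room temperature with a preformed 50 nM BAZ2B/50 nM biotinylated H3K14Ac peptide complex in PBS pH 7.4 with Tween-20. Donor and acceptor beads at 10 ug/mL final added, 20 min light-protected before reading.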
Active calls of the source: *; ? = inconclusive; / = not tested or not shown; [ ] = remark or other dose. In the library only some 12% were active in any assay of this set; here they are far more common. Calls come from the whole dose curve; as a rule, active = well fitted curve in the direction sought with a large enough effect; inconclusive = small, poorly fitted or top-dose-only effect, or another doubt; inactive = no such curve, though single readings can be large; an effect the other way counts as inactive or inconclusive. Potency is the fitted concentration of half-maximal effect.

SMILES	G9a block	JMJD2A Tudor	Sfp PPTase inh	HP1b chromo inh	BAZ2B block
COc1ccccc1OCC(=O)Nc1ncc(C)s1	15.2%[12.7 µM]	-11.5%	/	28.5%	-2.4%
CCNc1cc(N2CCN(C3CCCCC3)CC2)c2noc3c2c1C(=O)c1ccccc1-3	?	50.1µM*	/	?	35.5µM*
CC1CC(C)(C)NC(=S)N1CCC(=O)NCc1ccc(F)cc1 (centres undefined)	39.8µM*	-6.6%	10.2%	20.4%	-3.4%
CCn1cnc2cc(NCc3ccc(N(C)C)cc3)ccc21	11.2µM*	10µM*	-5.1%	31.6µM*	10µM*
O=S(=O)(Nc1nc2ccccc2s1)c1cnc(Cl)c(Br)c1	?	-2.4%	5.9%	43.0%	-4.3%
O=C(CSc1n[nH]c(-c2ccccc2)n1)c1ccc(O)c(O)c1	7.94µM*	63.1µM*	-14.2%	-13.4%	44.7µM*
CC(=O)Nc1ccc(S(=O)(=O)Nc2cc(C)ccn2)cc1	50.1µM*	-9.8%	9.0%	37.2%	-10.9%
C/C=C(\C)C(=O)N[C@@H](C)CN1C2=NC[C@H](C(C)C)N2C[C@H]1Cc1ccc(OC)cc1	?	-11.6%	39.8µM*	45.1%	?
O=[N+]([O-])c1ccc(CNc2cccc(F)c2)s1	50.1µM*	?	1.4%	-5.6%	-36.2%
CC1Oc2ccccc2OC1(O)c1ccccn1 (centres undefined)	20µM*	50.1µM*	-8.5%	41.4%	-23.7%
COC(=O)c1ccc(N2CCN(CC(=O)c3ccc(-c4ccccc4)cc3)CC2)c([N+](=O)[O-])c1	44.7µM*	-27.4%	?	11.7%	-36.3%[57.1 µM]
O=C(O)c1ccc(/C=C2\SC(=Nc3ccccc3)N(c3ccccc3)C2=O)cc1	?	-18.4%	79.4µM*	24.5%	-6.9%
CC1CCN(C(=O)Cn2ncc3c4ccccc4n(Cc4ccc(Cl)cc4)c3c2=O)CC1	-31.8%[59 µM]	-27.2%	/	-4.4%	-18.9%
Cc1ccc(/C=C2\SC(=S)N(C(Cc3ccccc3)C(=O)O)C2=O)cc1 (centres undefined)	?	?	-8.6%	-14.4%	?
Cc1ccccc1CN1CCN(Cc2ccccc2C(F)(F)F)CC1	2.82µM*	2.82µM*	?	-32.2%	28.2µM*
COc1ccc(/C=C2\SC(=S)N(NS(=O)(=O)c3ccccc3)C2=O)c(OC)c1	?	-25.8%	?	6.2%	-20.9%
Cc1ccccc1-c1nc(CS(=O)CC(=O)NC(C)CCc2ccccc2)c(C)o1 (centres undefined)	70.8µM*	-31.1%	-12.6%	20.0%	?
Cc1cccc(N2CC(C(=O)Nc3nnc(SCc4ccccn4)s3)CC2=O)c1 (centres undefined)	10µM*	-35.4%	?	36.7%	?
Cc1cc(C)c(C)c(S(=O)(=O)N2CCC(C(=O)NCCCN3CCOCC3)CC2)c1C	-9.4%[12.7 µM]	-14.8%	/	27.7%	-6.5%
CC(C)CC(=O)Nc1nnc(SCC(=O)NCc2ccco2)s1	14.3%	-8.4%	11.0%	13.4%	-4.7%
COc1cccc(NC(=O)CSc2ccc(-c3ccco3)nn2)c1	-25.7%	-26.5%	50.1µM*	13.1%	?
CC1CCCN(C(=O)C2CCN(CC3CC=CCC3)CC2)C1 (centres undefined)	?	8.91µM*	-3.9%	?	6.9%
Cc1c(C(=O)Nc2ccncc2)sc2nc(-c3ccccc3)cn12	?	?	-1.6%	30.4%	?
COc1ccc(C[C@H]2CN3C(=NC[C@@H]3Cc3ccc(O)cc3)N2C[C@H](C)NC(=O)CCC2CCCCC2)cc1	8.7%[12.7 µM]	-31.9%	-1.6%	20.4%	-5.4%
Oc1cc2c(cc1O)[C@@H](c1ccccc1)CNCC2	8.91µM*	3.6%	20µM*	29.2%	-7.1%
SMILES	G9a block	JMJD2A Tudor	Sfp PPTase inh	HP1b chromo inh	BAZ2B block
Cc1ccc(C)c(NC(=O)COC(=O)CNC(=O)c2ccccc2Cl)c1	0.0%	-11.9%	18.8%	28.9%	-4.5%
COc1ccc(Cc2nnc(Nc3ccc(C)cc3C)[nH]c2=O)cc1	-3.7%	-3.0%	11.8%	11.9%	-19.0%
Cc1cnc([N+](=O)[O-])n1CCOC(=O)NC(=O)c1ccc(F)cc1	2.7%	-4.5%	9.3%	27.6%	-1.1%
Cc1cc(C)n(CCNC(=O)c2cc(COc3ccc(F)cc3Cl)on2)n1	-23.7%	-16.7%	-12.6%	29.3%	-6.9%
CCOc1ccc(CCNC(=O)C2CCN(c3nnc(-n4cccc4)s3)CC2)cc1	23.7%	-14.2%	-13.3%	19.4%	25.2%
CC1CC(C)CN(C(=O)c2ccc(-c3ccc([N+](=O)[O-])cc3)o2)C1 (centres undefined)	11.2µM*	44.7µM*	/	?	35.5µM*
CN(C(=O)COC(=O)c1ccc2c(c1)OCO2)C1CCCCC1	/	-8.3%	/	34.5%[57 µM]	/
O=C(Nc1cccc(-c2nnc(-c3ccco3)o2)c1)c1ccccc1	7.6%	-7.7%	21.4%	19.5%	-4.2%
O=C(NN1C(=O)NC2(CCCCC2)C1=O)c1ccc(-c2ccc([N+](=O)[O-])cc2)o1	79.4µM*	-33.7%	10.1%	1.2%	-28.6%
Cc1cc(C)cc(NC(=S)NC(=O)CCN2C(=O)c3ccccc3C2=O)c1	?	-26.1%	7.7%	52.3%	-8.4%
COCC(C)n1c(C)cc(C(=O)Cn2nc(C(=O)O)c3ccccc3c2=O)c1C (centres undefined)	44.7µM*	-34.4%	14.0%	-17.4%	-32.4%
O=C(CCCSc1nc2ccccc2s1)Nc1nccs1	-35.0%[59 µM]	16.2%	-24.3%	37.2%	1.7%
Cc1cccc(/C=N/n2c(-c3ccccn3)n[nH]c2=S)c1	1.41µM*	/	?	/	11.2µM*
O=C1c2ccccc2C(=O)N1CCc1c[nH]c2ccc(O)cc12	?	-20.3%	-3.6%	22.7%	-30.8%
COC(=O)c1c(-c2cccs2)csc1NC(=O)c1cccc(Cl)c1	?	51.0%	/	29.9%	19.0%
COc1ccccc1CNc1nc2nc(C)c(Cl)c(=O)n2[nH]1	12.6µM*	-13.8%	12.6%	32.3%	14.2%
O=C(O)c1cc(N/N=C/c2ccc3c(c2)OCO3)ccc1Cl	50.1µM*	-25.3%	-5.4%	38.9%	?
CCCC[n+]1c(-c2ccc(Cl)cc2Cl)csc1Nc1ccccc1	11.2µM*	70.8µM*	-2.3%	?	12.6µM*
C=C1c2cccc(OC)c2O[C@H](C(=O)OCC)[C@@H]1CC(CC)CCCC (some centres undefined)	70.6%	57.6%	28.4%	106.2%	/
COc1ccc(/C=C/C(=O)c2cc3c(cc2N)OCO3)cc1	17.8µM*	28.2µM*	?	39.8µM*	22.4µM*
CCCC(=O)Nc1nc(C)c(-c2csc(Nc3ccccc3C)n2)s1	11.2µM*	?	20µM*	-3.3%	?
CC(=O)c1c(C)nc(-c2ccc(Cl)cc2)nc1N=CN(C)C	3.55µM*	?	?	17.1%	79.4µM*
